# Measured values taken from PubChem BioAssay AID588855 (National Center for Advancing Translational Sciences (NCATS), 2011).
# Screen size: about 410,000 compounds; about 5,000 (1.2%) were called active. A call without a number means that no potency is given here. Roughly 13% stayed inconclusive and do not appear here. Calls come from the whole dose curve; as a rule, active = well fitted inhibition curve with a large enough effect; inconclusive = small, poorly fitted or top-dose-only effect; inactive = no such curve, though single readings can be large or run the other way. The full list was thinned out, with actives kept by preference.
# Assay: qHTS for Inhibitors of TGF-b; note: nearly all actives have a fitted effect of over 65% in size
# Conditions: HepG2 CAGA-GFP TGF-b/SMAD3 reporter, GFP fluorescence, 18 h, TGF-beta stimulated, 500 pg/mL final; series mostly up to 46.1 µM
# Outline: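 HEPG2 CAGA-GFP cells (1000/well, DMEM with 1% FBS) were pre-incubated 2 h at 37 degrees C, given compound by pin tool, then stimulated with TGF-beta at 500 pg/mL final for 18 h before per-cell GFP fluorescence imaging.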
# Potency is the fitted concentration of half-maximal effect.
row,Structure (SMILES),Potency
1,Cc1ccccc1CS(=O)(=O)CC1Nc2ccc(C(=O)NCc3ccc(Cl)cc3)cc2NC1=O (stereo unspecified),inactive
2,COc1ccc(-c2onc(C)c2-c2ccc3c(c2)OCCO3)c(O)c1,15.8 µM (active)
3,CN(C)c1cccc2ccccc12,inactive
4,Cc1ccccc1Cn1c2ccccc2c2cnn(CC(=O)NCc3ccco3)c(=O)c21,inactive
5,O=C(CCc1ccc(O)cc1)NN=Cc1cc(Br)ccc1O,inactive
6,CN1CCN(C2(CNC(=O)COc3ccc(C(C)(C)C)cc3)CCCCC2)CC1,inactive
7,NC(=O)C1CCN(C(=O)COc2cccc3cccnc23)CC1,inactive
8,COc1cccc(CN2CCC(C(=O)NC(c3ccc4c(c3)OCO4)c3ccccn3)CC2)c1 (stereo unspecified),inactive
9,CCCCNc1ccc(-c2nc(-c3ccncc3)no2)cc1[N+](=O)[O-],inactive
10,CC(C)CCNC(=O)CSc1nc2ccccc2nc1Cc1ccc(Cl)cc1,inactive
11,O=C(CCl)Nc1ccc(Sc2ccc(NC(=O)CCl)cc2)cc1,10 µM (active)
12,Cc1ccc(Nc2nc(CSc3nnc(-c4ccncc4)n3-c3ccccc3C)cs2)cc1,11.2 µM (active)
13,CSc1n[nH]c(-c2ccco2)n1,inactive
14,SCc1nc2ccc(Cl)cc2[nH]1,inactive
15,O=S(=O)(NCc1ccccn1)c1ccc(Br)s1,inactive
16,Fc1ccc2[nH]c3c(N4CCN(Cc5ccc6c(c5)OCO6)CC4)ncnc3c2c1,17.8 µM (active)
17,O=C(NC1CC(=O)N(c2ccc(F)cc2)C1)C1CCCCC1 (stereo unspecified),inactive
18,Cc1ccccc1NCC(=O)N/N=C\c1ccc([N+](=O)[O-])s1,11.2 µM (active)
19,Cc1ccc(OCCOc2cccc(/C=N/NC(N)=O)c2)cc1,inactive
20,Cc1c(C=O)c2ccccc2n1CCOc1ccccc1,inactive
21,CCC(C)N(C(=O)CSc1nnnn1-c1ccccc1OC)C1CCS(=O)(=O)C1 (stereo unspecified),inactive
22,Cc1cccc(NC(=O)CCn2c(=O)oc3ccccc32)c1,inactive
23,Fc1cccc(Cc2c(-c3ccc(Cl)cc3)nc3ccc(Cl)cn23)c1,inactive
24,CCn1cc(C(=O)N2CCN(c3cc(Cl)ccc3C)CC2)c(=O)c2cc(S(=O)(=O)N3CCCC3)ccc21,inactive
25,CCN([C@H](CO)C(C)C)S(=O)(=O)c1ccccc1Br,inactive
26,CCc1cccc(NC(=O)Cn2nc(CC)n3c(cc4cc(C)ccc43)c2=O)c1,inactive

row,Structure (SMILES),Potency
1,CCNC(=O)c1cc2n(n1)CCCN(Cc1ccc(C)cc1)C2=O,inactive
2,O=S(=O)([N-]c1nc2ccccc2nc1-[n+]1ccc(Cc2ccccc2)cc1)c1ccc(Br)s1,2.82 µM (active)
3,CN(C)CCNC(=O)c1ccc(Cl)c2cc3ccccc3nc12,3.55 µM (active)
4,COC(=O)c1ccc(C2CC(=O)Nc3cc(OC)c(OC)cc32)cc1 (stereo unspecified),inactive
5,CCOC(=O)c1c(C)[nH]c(CCC(=O)NCCCN2CCN(c3cc(C)ccc3C)CC2)c1C,inactive
6,Cc1nc2sc(C)c(C)n2c(=O)c1S(=O)(=O)NCCc1ccc(Cl)cc1,inactive
7,Cc1cccc(CSc2nc3ccncc3n2Cc2ccc(C(=O)O)cc2)c1,inactive
8,CN(c1ccccc1)S(=O)(=O)c1cc(C(=O)N2CCN(c3ncccn3)CC2)ccc1Cl,inactive
9,CCCN(CCC)CCNC(=O)Cn1cnc2sc(C)c(S(=O)(=O)N3CCC(C)CC3)c2c1=O,inactive
10,COc1cccc(Nc2nc3ccccc3c3nncn23)c1,inactive
11,CCCCS(=O)(=O)c1oc(-c2cccs2)nc1S(=O)(=O)c1ccccc1,3.16 µM (active)
12,Cc1ccc(Cl)cc1N(C)C(=O)C1CCCN(c2ncnc3onc(-c4ccc(F)cc4)c23)C1 (stereo unspecified),11.2 µM (active)
13,COc1ccccc1-c1cc(C(F)(F)F)nc(S(=O)(=O)CCCC(=O)Nc2cc(C)ccc2O)n1,inactive
14,Cn1c(N)c(C(=O)COC(=O)/C=C/c2cccc(C(F)(F)F)c2)c(=O)n(C)c1=O,inactive
15,NC(c1csc(NC(=O)Nc2cccc(C(F)(F)F)c2)n1)C1CCCCC1 (stereo unspecified),6.31 µM (active)
16,O=C1CC(c2ccccc2)CC2=C1C(c1ccco1)n1nc(C(F)(F)F)nc1N2 (stereo unspecified),inactive
17,CC(OC(=O)/C=C/c1ccccc1)C(=O)NC1CCCCC1C (stereo unspecified),inactive
18,Cc1ccc(Cl)cc1NC(=O)CSc1nccn1C,inactive
19,O=S(=O)(NCCOc1cccc2cccnc12)c1ccc(F)cc1,inactive
20,COc1ccc(SCc2cc(=O)c3ccc(C)c(C)c3[nH]2)cc1,inactive
21,CCc1ccc(CNC(=O)C2CCN(c3nn4cc(-c5ccc(F)cc5)nc4s3)CC2)cc1,inactive
22,CC1CC(C)CN(CCOc2cccc3ccccc23)C1 (stereo unspecified),inactive
23,CCCCNC(=O)c1ccc2c(c1)NC(=O)C(C(C)C)N2 (stereo unspecified),inactive
24,CC(C)(C)c1ccc(C(=O)Nc2ccc3c(c2)CCCN3C(=O)c2cccs2)cc1,inactive
25,Cc1ccc(C)c(N2CCN(C(c3ccccc3)c3nnc(-c4ccccc4)o3)CC2)c1 (stereo unspecified),inactive
26,O=C(O)C1CC=CC2CCN(C3CCCCC3)C(=O)C21 (stereo unspecified),inactive

row,Structure (SMILES),Potency
1,CC(C)N1CCC(=NNc2ccc([N+](=O)[O-])cc2S(=O)(=O)N2CCOCC2)CC1,11.2 µM (active)
2,O=C(Nc1ccccc1Cl)N1CCC(CN2CCCCC2)CC1,inactive
3,CCc1ccccc1N(C)C(=O)C1CCCN(c2ncnc3onc(-c4ccc(F)cc4)c23)C1 (stereo unspecified),inactive
4,Cc1cc(C)cc(NC(=O)CCCc2nc(-c3ccccc3Cl)no2)c1,inactive
5,Cc1ccc(S(=O)(=O)N/N=C(\c2ccccc2)C2CC2)cc1,inactive
6,Cc1ccc(-c2nc(=N)sn2Cc2ccccc2)cc1,inactive
7,NC(=O)CSc1oc(-c2cccs2)nc1S(=O)(=O)c1ccccc1,inactive
8,Cc1nc2c(OCc3ccc(Cl)cc3Cl)cccn2c1N(C)CC1CC1,11.2 µM (active)
9,Cc1ccc(S(=O)(=O)N2CCN(CC(=O)N/N=C/c3ccc(Br)s3)CC2)cc1,inactive
10,CCOC(=O)c1c(S(=O)(=O)NCC(=O)Nc2ccc(C)cc2)c(C)n(C)c1C,inactive
11,CC(C)N(C(=O)[C@H]1C[C@H](CC(=O)NC(C)(C)C)C(=O)N2CCc3c([nH]c4ccc(Cl)cc34)[C@]12C)C(C)C,11.2 µM (active)
12,CCCCOc1ccc(C(=O)N2CC(=O)Nc3ccc(Br)cc3C2c2ccc(F)cc2)cc1 (stereo unspecified),inactive
13,CC(C)Oc1ccc(NC(=O)c2cc3ccccc3o2)cc1,inactive
14,O=C(CCSCc1cccc(F)c1)NCc1ccccc1,inactive
15,N#Cc1ccccc1Cn1cnc2nc3c(cc2c1=O)CCCC3,inactive
16,CCOC(=O)c1c(C)[nH]c(CCC(=O)Nc2ccc(OC)c(OC)c2)c1C,inactive
17,O=C(CSc1ncc(S(=O)(=O)c2ccc(Br)cc2)c(=O)[nH]1)Nc1ccc2c(c1)OCCO2,inactive
18,Cc1cccc(N2CCN(C(=O)Cn3ncc4c5ccccc5n(C)c4c3=O)CC2C)c1 (stereo unspecified),inactive
19,CCOc1ccc(CC(=O)NC2CCN(Cc3ccccc3)CC2)cc1,inactive
20,Cc1cc(Br)ccc1NC(=O)Cn1cnc2sc(C)c(S(=O)(=O)N3CCN(C)CC3)c2c1=O,inactive
21,C=CCSc1nsc(NC(=O)Nc2cccc(C(C)=O)c2)n1,3.55 µM (active)
22,COc1ccc(CNC(=O)c2cc3c(=O)[nH]c4ccc(C)cc4c3s2)c(OC)c1,inactive
23,COC(=O)c1ccc(OC)c(Cn2c(=O)n(Cc3ccccc3)c(=O)c3c2c2cc(OC)ccc2n3C)c1,inactive
24,COc1ccc(-c2cc(NC=O)c3ncc(-c4ccccc4)n3c2)cc1OC,inactive
25,CCOC(=O)C1=C(c2ccccc2)Nc2ncnn2C1c1ccc(Cl)cc1 (stereo unspecified),inactive
26,CCNS(=O)(=O)c1ccc(NC(=O)Nc2cccc(C(F)(F)F)c2)cc1,12.6 µM (active)

row,Structure (SMILES),Potency
1,Cc1ccc(-n2nc(C)c3c(C)cc(=O)n(CC(=O)Nc4ccc(C(C)C)cc4)c32)cc1,inactive
2,Oc1c(C(c2ccccc2Cl)N2CCOCC2)sc2nc(-c3ccco3)nn12 (stereo unspecified),inactive
3,COc1cccc(-c2cnc(C(O)c3ccccc3OC)[nH]2)c1 (stereo unspecified),inactive
4,CCOC(=O)c1ccc(N2C(=O)c3n[nH]c(C)c3C2c2ccc(O)c(OC)c2)cc1 (stereo unspecified),11.2 µM (active)
5,Cc1cccc(C)c1NC(=O)CN(C)C(=O)CCC(=O)c1ccccc1,inactive
6,COc1ccc(CNS(=O)(=O)c2ccc(-c3cnc(C4CC4)o3)cc2)cc1,inactive
7,CCOc1ccc(-c2n[nH]c3c2C(c2ccccc2OC)N(c2ccc(Br)cc2)C3=O)cc1 (stereo unspecified),inactive
8,O=C(C1CCCN(S(=O)(=O)c2cccc3nonc23)C1)N1CCN(c2ccccc2F)CC1 (stereo unspecified),inactive
9,CC(=NNC(=S)N1CCCCCC1)c1ccccn1,1.26 µM (active)
10,Cc1cccc(NC(=O)C2CCCN(C(=O)NCc3ccccc3)C2)c1C (stereo unspecified),inactive
11,COc1ccccc1N1CCN(c2ncnc3onc(-c4ccc(F)cc4)c23)CC1,inactive
12,CCCOc1ccc(F)cc1-c1cc(C(=O)Nc2ccc(F)c(Cl)c2)[nH]n1,11.2 µM (active)
13,O=C(O)c1ccc(Nc2nc(-c3ccccc3)c3cc(Br)ccc3n2)cc1,inactive
14,CC(C)c1ccc2c(c1)c(SC(C)(C)C)c(CC(C)(C)C(=O)O)n2Cc1ccc(Cl)cc1,10 µM (active)
15,COc1ccccc1CNc1ccc(-c2nc(-c3ccccc3C)no2)cc1[N+](=O)[O-],inactive
16,CCC(=O)N1c2ccccc2CC1C(=O)N1CCN(c2ccccc2F)CC1 (stereo unspecified),inactive
17,Cc1ccc(CNC(=O)C2CCCN(S(C)(=O)=O)C2)cc1 (stereo unspecified),inactive
18,CCOc1ccc(CNC(=O)c2ccc3nc(CC)c(CC)nc3c2)cc1OC,inactive
19,CCCCN(CC)C(=O)c1c[nH]c2ccc(S(=O)(=O)Nc3cccc(OC)c3)cc2c1=O,inactive
20,Cc1ccc(NC(=O)c2ccc3[nH]c(C)cc(=O)c3c2)c(C)c1,inactive
21,Cc1ccc(C)c(N2CCN(S(=O)(=O)c3ccc4c(c3)C(C(C)C)C(=O)N4)CC2)c1 (stereo unspecified),15.8 µM (active)
22,Cc1cccc(C(=O)NC(=S)N(C)C2CCCCC2)c1,inactive
23,CC(=O)c1ccc2c(c1)c1ccccc1n2CC(C)C,7.08 µM (active)
